Experimental data from the supplement of paper PMC3334620.
Whole data set: some 33,000 sequences, median “E-score (-0.5 to 0.5)” near -0.021, cut for the highest 2% near 0.32. This is one part of a sample in which the highest values are shown more often than they occur.

molecular target: T1, Zap1 (UniProt P47043); test: PBM E-score (8-mer binding enrichment) (E-score (-0.5 to 0.5)); higher = stronger / more preferred TF binding; conditions: protein concentration: 200 nM; construct: GST-full length
T1 sequence: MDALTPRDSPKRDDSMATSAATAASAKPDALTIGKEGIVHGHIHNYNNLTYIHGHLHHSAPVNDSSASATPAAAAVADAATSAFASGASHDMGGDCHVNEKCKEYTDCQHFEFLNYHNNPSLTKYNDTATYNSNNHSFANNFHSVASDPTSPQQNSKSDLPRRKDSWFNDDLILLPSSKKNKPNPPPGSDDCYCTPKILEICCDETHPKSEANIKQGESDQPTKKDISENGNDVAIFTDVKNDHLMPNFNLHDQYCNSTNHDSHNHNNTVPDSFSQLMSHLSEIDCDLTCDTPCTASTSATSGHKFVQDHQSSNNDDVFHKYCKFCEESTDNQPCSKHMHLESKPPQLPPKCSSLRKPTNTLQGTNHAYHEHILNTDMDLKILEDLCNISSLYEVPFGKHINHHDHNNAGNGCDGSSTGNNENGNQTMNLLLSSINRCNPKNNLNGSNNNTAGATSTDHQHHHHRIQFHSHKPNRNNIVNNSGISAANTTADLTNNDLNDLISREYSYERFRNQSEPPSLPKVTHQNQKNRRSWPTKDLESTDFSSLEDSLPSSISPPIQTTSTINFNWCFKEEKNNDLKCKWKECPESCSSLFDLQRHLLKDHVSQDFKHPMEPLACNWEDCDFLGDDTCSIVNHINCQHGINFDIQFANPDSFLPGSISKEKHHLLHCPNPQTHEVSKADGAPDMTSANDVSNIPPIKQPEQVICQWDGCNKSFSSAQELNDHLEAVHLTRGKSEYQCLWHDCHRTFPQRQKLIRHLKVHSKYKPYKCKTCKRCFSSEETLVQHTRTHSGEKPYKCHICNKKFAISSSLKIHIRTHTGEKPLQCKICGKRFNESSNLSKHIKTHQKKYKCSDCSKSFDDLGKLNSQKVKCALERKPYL
Outline: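 For each ungapped eight-base word taken together with its reverse complement, the Universal PBM Analysis Suite assigned an E-score. Binding data came from GST-tagged yeast transcription factors, applied at about 100-200 nM, on universal all-10-mer Agilent arrays made double-stranded by primer extension. Fluorescent anti-GST marked bound protein, and scans were normalised with masliner.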

| Sequence | PBM E-score |
| --- | --- |
| CGTACCAC | 0.0803 |
| AACTTGAG | -0.143 |
| GGCGGTAA | 0.125 |
| CATCAGGA | 0.0932 |
| AAGACCCA | 0.142 |
| CCCCTGCG | -0.17 |
| ACACTCGT | -0.0522 |
| AAGTCACA | -0.034 |
| CAATCCAG | -0.0505 |
| TAGGGTGA | 0.299 |
| AGCCTGAT | -0.177 |
| GGCGGTCA | 0.12 |
| AGGTCACG | 0.406 |
| AAACCCAT | 0.253 |
| AAACTTGG | 0.124 |
| CTGAAGCC | -0.31 |
| ACCCCCGG | -0.0785 |
| CGTGAGGA | -0.201 |
| AACCCTGA | 0.461 |
| ACGTCACT | -0.246 |
| AACCATGC | 0.156 |
| CGAGGGTC | 0.245 |
| ATAGCGAT | 0.0306 |
| AATAACAA | 0.0521 |
| TAGACTGA | -0.182 |
| ATTGGGAG | -0.0694 |

| Sequence | PBM E-score |
| --- | --- |
| CCCCTTTA | -0.00689 |
| GGAGGGTA | 0.346 |
| ATTGACTG | -0.136 |
| CGGGTCAG | 0.28 |
| AAGTGGCC | 0.0931 |
| CAGCTGTA | -0.203 |
| ACAATGGA | 0.159 |
| ACAGGTCG | 0.0832 |
| CTAACCGC | 0.223 |
| AACTGTTG | -0.147 |
| GACTGTGA | -0.0753 |
| CGAGCGAA | -0.162 |
| AACTTTAT | 0.0578 |
| AAGGTCGA | 0.176 |
| CACCAAAA | 0.235 |
| ACCTATAT | 0.356 |
| TCCCTCCA | -0.134 |
| ATCAGGGC | -0.249 |
| AAAAGGGC | 0.149 |
| CTAACCAC | 0.325 |
| CGTCTAGC | -0.21 |
| AAGGTATC | 0.255 |
| ACGTACCG | -0.111 |
| ACGGTTTC | -0.0123 |
| GCCTCAAA | 0.00889 |
| TAGTTGCA | 0.116 |

| Sequence | PBM E-score |
| --- | --- |
| ATTAACGG | 0.0866 |
| GGTGTAAC | 0.262 |
| AAGTTGCG | 0.0515 |
| AGGTACCT | 0.443 |
| CAGGTACA | 0.101 |
| ATAACCAG | 0.436 |
| AAGTACCG | 0.134 |
| AATCTTTG | 0.114 |
| TAAACCTA | 0.137 |
| GGAGGTGA | 0.13 |
| AGGTTGCG | 0.333 |
| GATGACCC | 0.403 |
| CTTCAAAA | 0.0592 |
| CTCCCTGC | -0.212 |
| GAATGACA | -0.0394 |
| CAGGGTCG | 0.275 |
| ACGTAACG | -0.248 |
| CCATAAAC | 0.0419 |
| ATAACCTA | 0.458 |
| GAGGTACC | 0.432 |
| CCCCCTAC | -0.32 |
| GCGTTACC | 0.0732 |
| CCTGGTGA | 0.0199 |
| CCCCGTAA | 0.16 |
| CCCTTCAG | 0.122 |
| GCAGATGC | -0.337 |

| Sequence | PBM E-score |
| --- | --- |
| AGGAAACC | 0.272 |
| GCGCATGA | -0.185 |
| CGAATTCG | -0.233 |
| AGCTGGCG | -0.283 |
| CGCGGCAG | -0.049 |
| CTTACTTC | 0.00964 |
| TGTGAACA | -0.0338 |
| AACCCACC | 0.343 |
| CATAACGG | -0.0515 |
| AGATAGGG | -0.0822 |
| AAGTTCAG | -0.0476 |
| AATCCAAC | -0.0925 |
| AGTGTGAA | -0.13 |
| ACCATAAA | 0.384 |
| AAAGGGTA | 0.415 |
| ACCCCGAT | 0.197 |
| GAACCCAA | 0.152 |
| AGTAACCG | 0.355 |
| CTCGCTTA | -0.0929 |
| CGCCTGAG | -0.0453 |
| CTTCTACA | -0.0296 |
| AGATACCG | 0.0651 |
| CAAGGTTA | 0.466 |
| GCTCGAGC | -0.169 |
| AGTAGTTA | 0.11 |
| ACTGCTAT | -0.0537 |

| Sequence | PBM E-score |
| --- | --- |
| ACGTACCT | -0.126 |
| ACTACCAT | 0.269 |
| GGGTAAAA | 0.306 |
| CCACTTTC | -0.101 |
| GCAATAGC | -0.122 |
| CCTTTAAG | 0.237 |
| ACCCTAGT | 0.411 |
| ATCTGTCC | -0.318 |
| AAAACCGA | 0.0886 |
| ACGATGGG | -0.169 |
| ATTACCAA | 0.18 |
| ACGGTTAT | 0.414 |
| GTACCCAA | 0.234 |
| CACTGGCG | -0.0169 |
| CGGTACCG | 0.38 |
| AAACCCCA | 0.261 |
| AAAGGTGG | 0.158 |
| CGTCGCGA | 0.00596 |
| AAGGTTAC | 0.475 |
| GACCTCTC | 0.203 |
| TACCAAAA | 0.161 |
| AACCCGAA | 0.327 |
| GCAATGCC | -0.104 |
| CGTACCAA | -0.0153 |
| ATATGATA | 0.348 |
| AACCCAAG | 0.346 |

| Sequence | PBM E-score |
| --- | --- |
| TAACCTCA | 0.418 |
| GTCCCAAA | 0.0529 |
| CGCAACTA | 0.162 |
| GCTTCCGA | -0.0201 |
| GAACCTAA | 0.194 |
| TAGCCAGA | -0.00683 |
| ACAATGCA | 0.0982 |
| GCAGGGAA | -0.0199 |
| ACCCTACG | 0.361 |
| AACCTAAT | 0.204 |
| CGGAGTAG | -0.149 |
| AACCCTAG | 0.408 |
| CCTTAAGC | 0.0365 |
| ACCCAAAG | 0.271 |
| CATTAACA | 0.0919 |
| GTTATAAA | 0.279 |
| CCGGTACG | -0.136 |
| ACAGCGAC | -0.152 |
| ACCTCGAG | 0.349 |
| ACCACAAG | 0.259 |
| GCGAACCC | 0.00303 |
| CCAGGGAC | -0.163 |
| ACAACCCC | 0.321 |
| AGTCATTA | -0.17 |
| CGTAGCGA | -0.251 |
| AAGTTGTA | 0.112 |

| Sequence | PBM E-score |
| --- | --- |
| CCAATTAC | 0.103 |
| CACCCAAA | 0.255 |
| TATATATA | 0.37 |
| AGGGTCAA | 0.416 |
| ATTGAATG | 0.113 |
| ACACCCTA | 0.335 |
| AATAGGGG | 0.0477 |
| CGGGTAAA | 0.144 |
| GTGAATTA | 0.206 |
| CGTAACCA | 0.441 |
| ACCCTGTA | 0.353 |
| CCCCTGAG | -0.0275 |
| CTATAACC | 0.446 |
| CAGGGGTC | 0.321 |
| ATATAACC | 0.456 |
| CACCCTCA | 0.257 |
| ACTACCCA | 0.291 |
| ACATAACT | 0.149 |
| GGAAGGCA | -0.191 |
| ACAAAAAA | 0.317 |
| ACGGTTAC | 0.411 |
